# NadD block: inhibitors of Staphylococcus aureus NadD; purified NadD enzyme, colorimetric absorbance read-out; inhibition, % at 20 µM; 360,000 tested, 0.78% active; in the data active = inhibition above about 26%
# PP1 counter: blocks human PP1-alpha phosphatase, a PP5 counter-screen | P62136 | purified PP1alpha, OMFP fluorescence | 320,000 tested, 0.9% active | inhibition, % at 6.7 µM;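 active = inhibition above the mean inhibition of all tested compounds plus 3 SD, computed separately for each screening campaign, cut at about 15% in these data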
# GRK2 aptamer HTS: blocks RNA aptamer binding to human GRK2 | 330,000 tested, 0.59% active | AID 488847 | bead flow cytometry, FAM-aptamer displacement from GRK2 | P25098 | inhibition of aptamer binding, % at 10 µM;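 active = inhibition of aptamer binding above 40%, roughly 3 SD of noise, on plates passing a quality check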;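 note: median bead fluorescence of bound FAM aptamer so fluorescent compounds give negative values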
# Target sequence (P25098 whole entry, looked up): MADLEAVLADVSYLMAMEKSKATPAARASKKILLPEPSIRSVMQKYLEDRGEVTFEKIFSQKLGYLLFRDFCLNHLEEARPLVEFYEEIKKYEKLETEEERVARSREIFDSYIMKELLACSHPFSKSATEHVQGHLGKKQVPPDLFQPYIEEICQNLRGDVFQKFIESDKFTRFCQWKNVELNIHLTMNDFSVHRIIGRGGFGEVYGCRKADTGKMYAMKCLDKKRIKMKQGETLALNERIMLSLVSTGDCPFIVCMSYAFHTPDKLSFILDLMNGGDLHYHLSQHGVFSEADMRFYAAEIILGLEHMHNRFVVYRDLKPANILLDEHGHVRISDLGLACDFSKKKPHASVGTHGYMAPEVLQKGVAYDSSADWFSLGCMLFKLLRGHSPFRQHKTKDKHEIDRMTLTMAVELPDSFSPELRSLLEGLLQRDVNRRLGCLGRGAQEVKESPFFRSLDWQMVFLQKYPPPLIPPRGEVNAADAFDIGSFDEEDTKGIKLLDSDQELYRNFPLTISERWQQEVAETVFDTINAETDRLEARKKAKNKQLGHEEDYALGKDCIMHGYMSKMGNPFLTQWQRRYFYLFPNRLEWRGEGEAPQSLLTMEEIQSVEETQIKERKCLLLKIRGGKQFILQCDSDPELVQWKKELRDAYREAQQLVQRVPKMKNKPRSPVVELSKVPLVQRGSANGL
# Beta2AR agonist: agonists of human beta-2 adrenergic receptor inducing internalization; response, % (test concentration not listed); Am2.2-beta2AR cells, FAP receptor internalization, flow cytometry; 340,000 tested, 0.43% active; P07550;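 active = response above a set limit, near 3 SD of response in nonfluorescent compounds, cut at about 42% in these data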
# Exocytosis inh: blocks lytic granule exocytosis. TALL-104 LAMP-1 surface exposure, flow cytometry; cells stimulated with thapsigargin and PMA. inhibition, % at 10 µM. 360,000 tested, 0.66% active. AID 651702;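 active = inhibition above about 55%, limit read from the data; inconclusive = no clear call, values can overlap the other calls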
# Active calls of the source: *; ? = inconclusive; nt = no result shown. Most compounds without a hit are left out; they make up all but 2.9% or so of the library.
SMILES,NadD block,PP1 counter,GRK2 aptamer HTS,Beta2AR agonist,Exocytosis inh
Cc1nc(-c2cccnc2)sc1C(=O)Nc1ccc(Cl)cc1,9,0,0,-6,2
CN(C)C1=NCCN1CCc1ccc(F)cc1,-1,-4,0,-8,2
Cc1ccc(S(=O)(=O)N2CCN(C(=O)COC(=O)c3ccc(Cl)c(S(N)(=O)=O)c3)CC2)c(C)c1,14,nt,nt,-4,-4
COC(=O)C(CC(=O)c1ccc(C)cc1)n1nc(C)cc1C (configuration not stated),-6,1,0,-1,57*
COc1ccc(NC(=O)c2ccc(CNc3c(NC4CCCCC4)c(=O)c3=O)cc2)cc1OC,5,12,0,1,0
CCOC(=O)[C@]12CCC=C1N(Cc1ccc3c(c1)OCO3)C(=O)[C@H](CC(=O)NCc1cccs1)C2,6,nt,nt,nt,-4
COc1cc(OC)cc(-c2c(C#Cc3ccsc3)c3cc(-c4ccc(C(N)=O)cc4)ccc3n2C)c1,23,-4,6,-5,94*
N/C(=N\N=C/c1ccc(F)cc1)N/N=C\c1ccc(F)cc1,-1,16*,0,16,61*
C#CCOCCOCCOCCNc1nc(N2CCOCC2)nc(N2CCN(C(=O)CCCCCCCCCCNC(=O)Cn3cc(CCCCCN)nn3)CC2)n1,-7,0,0,5,-14
O=C(Nc1ccc(Oc2c(F)c(F)c(F)c(F)c2F)cc1)OC1CCN2Cc3ccccc3N=C12 (configuration not stated),26,-4,0,102*,22
CC1CCC(C(C)C)C(OC(=O)Cn2c(-c3ccccc3)[n+](C)c3ccccc32)C1 (configuration not stated),4,0,0,6,44
C/C(=N\NC(=O)c1ccc(NS(=O)(=O)c2cccs2)cc1)c1ccc(O)cc1O,4,1,2,4,3
Cc1cccc(N2CCN(S(=O)(=O)c3ccc4[nH]c(=O)ccc4c3)CC2)c1C,9,16*,6,-1,0
O=C(N/N=C/c1ccc[nH]1)c1cc2ccccc2cc1O,11,5,2,46*,15
Cc1cccc2sc(N(CCCN(C)C)C(=O)c3ccc(S(=O)(=O)N4CCc5ccccc5C4)cc3)nc12,12,11,0,46*,40
O=C(NC(NC1CCS(=O)(=O)C1)C(Cl)(Cl)Cl)c1ccc(Br)cc1 (configuration not stated),1,-1,0,4,0
CC1=CC(C)(C)NC(=S)N1c1ccc(N(C)C)cc1,-2,nt,nt,2,8
Cc1ccc(C(C(=O)NC2CCCCC2)N(Cc2ccccc2)C(=O)Cc2c[nH]c3ccccc23)o1 (configuration not stated),6,8,0,0,2
CCOC(=O)c1sc2nc3c(SCCC(=O)O)cc(C(=O)c4cc(OC)ccc4O)cn3c(=O)c2c1C,43*,nt,nt,-8,-1
Cc1cc(C)cc(OC(=O)CS(=O)c2ccc(C(F)(F)F)cc2[N+](=O)[O-])c1 (configuration not stated),11,0,0,52*,24
CC(C)(C)OC(=O)N1CCC(c2cc(=O)n3[nH]cc(C(=O)Nc4ccc(F)c(Cl)c4)c3n2)CC1,22,2,1,2,4
CCC(C)NS(=O)(=O)c1ccc(S(=O)(=O)N2CCCC3(CCCCC3)C2)cc1 (configuration not stated),6,12,0,11,5
COc1ccc2[nH]c(O)c(N=NC(=O)c3ccc(NS(=O)(=O)c4cccs4)cc3)c2c1,27,17*,0,1,1
COc1cccc(Cn2cnc3c(NS(=O)(=O)c4cccc(Cl)c4Cl)c(C)c(C)cc32)c1,30*,4,0,12,45
COc1ccc(N=C(c2ccccc2)c2c(C)[nH]n(-c3ccccc3)c2=O)c(OC)c1,-10,-3,0,-10,14
SMILES,NadD block,PP1 counter,GRK2 aptamer HTS,Beta2AR agonist,Exocytosis inh
O=C1c2ccccc2C(=O)N1SC1CCCCC1,5,-1,0,-2,87*
CC1CCC(C(C)C)C(OC(=O)C[n+]2cc(-c3ccc(Cl)cc3)n3c2CCC3)C1 (configuration not stated),-4,4,0,-14,64*
COc1cccc(/C=N/Nc2ncnc3c2[nH]c2ccc(C)cc23)c1OC,14,7,0,52*,-2
Cc1ccc(C=NNc2nc3c([nH]2)c(=O)n(C)c(=O)n3C)cc1,-4,nt,nt,8,84*
O=C(CSc1ccc(Cl)cc1)Nc1ccccc1N1CCN(C(=O)c2ccc(Cl)cc2)CC1,-3,15*,0,4,-2
CCOC(=O)c1c(NC(=O)CSc2nnc(-c3ccc(OC)cc3)o2)sc2c1CCC2,-3,-2,0,-6,0
CCOC(=O)N/N=C/c1cn(CCCOc2ccc(C)cc2)c2ccccc12,-3,2,2,71*,-1
O=c1[nH]cnc2c1sc1nc(-c3ccccc3)c3c(c12)CCCC3,0,1,0,-22,4
Cc1c(Cl)cccc1-c1ccc(C(=O)N2CCN(c3ccc([N+](=O)[O-])cc3)CC2)o1,-3,0,0,2,58*
CCC(=O)Nc1cccc(C2=NOC3(C2)C[C@@H](C(N)=O)N(C(=O)COc2ccc(Cl)cc2)C3)c1 (some centres not stated),3,1,3,-1,-6
COc1ccc(-n2c(=S)[nH]c3sc(-c4ccccc4)cc3c2=O)c(OC)c1,4,-1,nt,2,-3
N#Cc1c(-c2ccco2)cc(C2CC2)nc1N,1,2,0,8,-2
Cc1cccc(C(=O)OCC(=O)Nc2ccc3c(c2)OCCO3)c1O,-3,-3,0,0,3
O=C(NC(NC(=S)Nc1ccc(Cl)cc1Cl)C(Cl)(Cl)Cl)c1cccc([N+](=O)[O-])c1 (configuration not stated),1,15*,0,8,-1

# Bioassay records from PubChem.
